Measured values taken from the supplement of paper PMC8728848.
Shown is part of a subset that was picked to be rich in the strongest signals.

Legend:
Assay in all cases: glycan array binding signal (z-score within array); higher = stronger binding
Conditions in all cases: glycan notation: IUPAC condensed, linker removed
Glc(b1-6)Glc = biological target: Glc(b1-6)Glc
Summary of the method: (§1)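 The binding signal is a Z-score computed within each array. Data were drawn from 3228 arrays in the Consortium for Functional Glycomics database, restricted to those with a known protein sequence. Scores were averaged over arrays of the same protein sequence at different concentrations or buffers, and over linkers, and negative values can be taken as non-binding.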

[1] = biological target: GlcNAc(b1-2)Man(a1-3)[GlcNAc(b1-4)][GlcNAc(b1-2)Man(a1-6)]Man(b1-4)GlcNAc(b1-4)[Fuc(a1-6)]GlcNAc
Summary of the method: as §1

[2] = biological target: GlcNAc(b1-2)[GlcNAc(b1-4)]Man(a1-3)[GlcNAc(b1-2)Man(a1-6)]Man(b1-4)GlcNAc(b1-4)GlcNAc
Summary of the method: as §1

[3] = biological target: GlcNAc(b1-2)[GlcNAc(b1-4)]Man(a1-3)[GlcNAc(b1-4)][GlcNAc(b1-2)[GlcNAc(b1-6)]Man(a1-6)]Man(b1-4)GlcNAc(b1-4)[Fuc(a1-6)]GlcNAc
Summary of the method: as §1

[4] = biological target: GlcNAc(b1-3)Gal(b1-4)GlcNAc(b1-3)[GlcNAc(b1-3)Gal(b1-4)GlcNAc(b1-3)]GalNAc
Summary of the method: as §1

[5] = biological target: GlcNAc(b1-3)[GlcNAc(b1-6)]GalNAc
Summary of the method: as §1

[6] = biological target: GlcNAc(b1-6)Gal(b1-4)GlcNAc
Summary of the method: as §1

GlcNAc(b1-6)GalNAc = biological target: GlcNAc(b1-6)GalNAc
Summary of the method: as §1

[7] = biological target: Man(a1-2)Man(a1-6)[Man(a1-3)]Man(a1-6)[Man(a1-2)Man(a1-2)Man(a1-3)]Man
Summary of the method: as §1

Man(a1-6)Man = biological target: Man(a1-6)Man
Summary of the method: as §1

MurNAc(b1-4)GlcNAc = biological target: MurNAc(b1-4)GlcNAc
Summary of the method: as §1

[8] = biological target: Neu5Ac(a2-3)Gal(b1-3)[GlcNAc(b1-6)]GalNAc
Summary of the method: as §1

[9] = biological target: Neu5Ac(a2-3)Gal(b1-4)GlcNAc(b1-2)Man(a1-3)[Neu5Ac(a2-3)Gal(b1-4)GlcNAc(b1-2)Man(a1-6)]Man(b1-4)GlcNAc(b1-4)GlcNAc
Summary of the method: as §1

[10] = biological target: Neu5Ac(a2-3)Gal(b1-4)GlcNAc(b1-2)Man(a1-3)[Neu5Ac(a2-3)Gal(b1-4)GlcNAc(b1-2)Man(a1-6)]Man(b1-4)GlcNAc(b1-4)[Fuc(a1-6)]GlcNAc
Summary of the method: as §1

[11] = biological target: Neu5Ac(a2-3)Gal(b1-4)GlcNAc(b1-2)Man(a1-3)[Neu5Ac(a2-6)Gal(b1-4)GlcNAc(b1-2)Man(a1-6)]Man(b1-4)GlcNAc(b1-4)GlcNAc
Summary of the method: as §1

[12] = biological target: Neu5Ac(a2-3)Gal(b1-4)[Fuc(a1-3)]GlcNAc(b1-6)[Neu5Ac(a2-3)Gal(b1-3)]GalNAc
Summary of the method: as §1

[13] = biological target: Neu5Ac(a2-3)Gal6S(b1-4)GlcNAc
Summary of the method: as §1

[14] = biological target: Neu5Ac(a2-3)Gal6S(b1-4)[Fuc(a1-3)]GlcNAc
Summary of the method: as §1

[15] = biological target: Neu5Ac(a2-6)Gal(b1-4)GlcNAc(b1-2)Man(a1-3)[Neu5Ac(a2-3)Gal(b1-4)GlcNAc(b1-2)Man(a1-6)]Man(b1-4)GlcNAc(b1-4)GlcNAc
Summary of the method: as §1

[16] = biological target: Neu5Ac(a2-6)Gal(b1-4)GlcNAc(b1-3)Gal(b1-4)GlcNAc(b1-6)[Gal(b1-3)]GalNAc
Summary of the method: as §1

Neu5Ac(b2-6)GalNAc = biological target: Neu5Ac(b2-6)GalNAc
Summary of the method: as §1

Neu5Gc(a2-3)Gal(b1-4)Glc = biological target: Neu5Gc(a2-3)Gal(b1-4)Glc
Summary of the method: as §1

[17] = biological target: Fuc(a1-2)Gal(b1-3)GalNAc(a1-3)[Fuc(a1-2)]Gal(b1-4)Glc
Summary of the method: as §1

[18] = biological target: Fuc(a1-2)Gal(b1-3)[Fuc(a1-4)]GlcNAc
Summary of the method: as §1

[19] = biological target: Fuc(a1-2)[Gal(a1-3)]Gal(b1-3)GlcNAc(b1-2)Man(a1-3)[Fuc(a1-2)[Gal(a1-3)]Gal(b1-3)GlcNAc(b1-2)Man(a1-6)]Man(b1-4)GlcNAc(b1-4)[Fuc(a1-6)]GlcNAc
Summary of the method: as §1

[20] = biological target: Fuc(a1-2)[Gal(a1-3)]Gal(b1-3)GlcNAc(b1-6)GalNAc
Summary of the method: as §1

[21] = biological target: Fuc(a1-2)[Gal(a1-3)]Gal(b1-4)GlcNAc(b1-3)[Fuc(a1-2)[Gal(a1-3)]Gal(b1-4)GlcNAc(b1-6)]GalNAc
Summary of the method: as §1

[22] = biological target: Fuc(a1-2)[Gal(a1-3)]Gal(b1-4)[Fuc(a1-3)]GlcNAc(b1-3)GalNAc
Summary of the method: as §1

[23] = biological target: Fuc(a1-2)[GalNAc(a1-3)]Gal(b1-3)GlcNAc(b1-6)GalNAc
Summary of the method: as §1

[24] = biological target: Fuc(a1-2)[GalNAc(a1-3)]Gal(b1-4)[Fuc(a1-3)]GlcNAc(b1-3)GalNAc
Summary of the method: as §1

Fuc(a1-3)GlcNAc = biological target: Fuc(a1-3)GlcNAc
Summary of the method: as §1

[25] = biological target: Fuc(a1-3)[Gal(b1-4)]GlcNAc(b1-2)Man
Summary of the method: as §1

[26] = biological target: Fuc(a1-3)[Gal(b1-4)]GlcNAc(b1-3)Gal(b1-3)[Fuc(a1-4)]GlcNAc
Summary of the method: as §1

Fuc(a1-4)GlcNAc = biological target: Fuc(a1-4)GlcNAc
Summary of the method: as §1

[27] = biological target: Gal(a1-4)Gal(b1-3)GlcNAc(b1-2)Man(a1-3)[Gal(a1-4)Gal(b1-3)GlcNAc(b1-2)Man(a1-6)]Man(b1-4)GlcNAc(b1-4)GlcNAc
Summary of the method: as §1

[28] = biological target: Gal(a1-4)Gal(b1-4)GlcNAc(b1-3)Gal(b1-4)Glc
Summary of the method: as §1

[29] = biological target: Gal(b1-3)GalNAc(b1-4)[Neu5Ac(a2-3)]Gal(b1-4)Glc
Summary of the method: as §1

[30] = biological target: Gal(b1-3)GlcNAc(b1-2)Man(a1-3)[Gal(b1-3)GlcNAc(b1-2)Man(a1-6)]Man(b1-4)GlcNAc(b1-4)[Fuc(a1-6)]GlcNAc
Summary of the method: as §1

[31] = biological target: Gal(b1-3)[Fuc(a1-4)]GlcNAc(b1-2)Man
Summary of the method: as §1

[32] = biological target: Gal(b1-4)GalNAc(b1-3)[Fuc(a1-2)]Gal(b1-4)GlcNAc
Summary of the method: as §1

[33] = biological target: Gal(b1-4)GlcNAc(b1-2)[Gal(b1-4)GlcNAc(b1-6)]Man(a1-6)[GlcNAc(b1-4)][Gal(b1-4)GlcNAc(b1-2)[Gal(b1-4)GlcNAc(b1-4)]Man(a1-3)]Man(b1-4)GlcNAc(b1-4)[Fuc(a1-6)]GlcNAc
Summary of the method: as §1

[34] = biological target: Gal(b1-4)GlcNAc(b1-3)Gal(b1-4)GlcNAc(b1-3)Gal(b1-4)GlcNAc(b1-2)Man(a1-3)[Gal(b1-4)GlcNAc(b1-3)Gal(b1-4)GlcNAc(b1-3)Gal(b1-4)GlcNAc(b1-2)Man(a1-6)]Man(b1-4)GlcNAc(b1-4)[Fuc(a1-6)]GlcNAc
Summary of the method: as §1

[35] = biological target: Gal(b1-4)GlcNAc(b1-3)Gal(b1-4)GlcNAc(b1-3)Gal(b1-4)GlcNAc(b1-3)Gal(b1-4)GlcNAc(b1-2)Man(a1-3)[Gal(b1-4)GlcNAc(b1-3)Gal(b1-4)GlcNAc(b1-3)Gal(b1-4)GlcNAc(b1-3)Gal(b1-4)GlcNAc(b1-2)Man(a1-6)]Man(b1-4)GlcNAc(b1-4)[Fuc(a1-6)]GlcNAc
Summary of the method: as §1

[36] = biological target: Gal(b1-4)GlcNAc(b1-6)GalNAc
Summary of the method: as §1

Gal3S(b1-3)GlcNAc = biological target: Gal3S(b1-3)GlcNAc
Summary of the method: as §1

[37] = biological target: Gal3S(b1-4)[Fuc(a1-3)]Glc6S
Summary of the method: as §1

GalNAc(a1-3)Gal = biological target: GalNAc(a1-3)Gal
Summary of the method: as §1

GalNAc(b1-3)GlcNAc = biological target: GalNAc(b1-3)GlcNAc
Summary of the method: as §1

GalNAc(b1-4)GlcNAc = biological target: GalNAc(b1-4)GlcNAc
Summary of the method: as §1

GalNAc4S6S(b1-4)GlcNAc = biological target: GalNAc4S6S(b1-4)GlcNAc
Summary of the method: as §1

[38] = biological target: Glc(a1-6)Glc(a1-6)Glc(a1-6)Glc
Summary of the method: as §1

[39] = biological target: GlcNAc(a1-4)Gal(b1-4)GlcNAc(b1-3)Gal(b1-4)GlcNAc
Summary of the method: as §1

B1: Apa (Mycobacterium tuberculosis), Rv1860 (protein)
chain: MHQVDPNLTRRKGRLAALAIAAMASASLVTVAVPATANADPEPAPPVPTTAASPPSTAAAPPAPATPVAPPPPAAANTPNAQPGDPNAAPPPADPNAPPPPVIAPNAPQPVRIDNPVGGFSFALPAGWVESDAAHFDYGSALLSKTTGDPPFPGQPPPVANDTRIVLGRLDQKLYASAEATDSKAAARLGSDMGEFYMPYPGTRINQETVSLDANGVSGSASYYEVKFSDPSKPNGQIWTGVIGSPAANAPDAGPPQRWFVVWLGTANNPVDKGAAKALAESIRPLVAPPPAPAPAPAEPAPAPAPAGEVAPTPTTPTPQRTLPA
Glc(b1-6)Glc
  glycan array binding signal (z-score): -0.327
[1]
  glycan array binding signal (z-score): -0.607
[2]
  glycan array binding signal (z-score): -0.083
[3]
  glycan array binding signal (z-score): -0.482
[4]
  glycan array binding signal (z-score): 0.26
[5]
  glycan array binding signal (z-score): -0.468
[6]
  glycan array binding signal (z-score): -0.453
GlcNAc(b1-6)GalNAc
  glycan array binding signal (z-score): -0.174
[7]
  glycan array binding signal (z-score): 0.102
Man(a1-6)Man
  glycan array binding signal (z-score): -0.69
MurNAc(b1-4)GlcNAc
  glycan array binding signal (z-score): -0.3
[8]
  glycan array binding signal (z-score): -0.268
[9]
  glycan array binding signal (z-score): -0.603
[10]
  glycan array binding signal (z-score): 0.28
[11]
  glycan array binding signal (z-score): -0.452
[12]
  glycan array binding signal (z-score): 0.026
[13]
  glycan array binding signal (z-score): -0.642
[14]
  glycan array binding signal (z-score): -0.633
[15]
  glycan array binding signal (z-score): -0.473
[16]
  glycan array binding signal (z-score): -0.533
Neu5Ac(b2-6)GalNAc
  glycan array binding signal (z-score): -0.414
Neu5Gc(a2-3)Gal(b1-4)Glc
  glycan array binding signal (z-score): -0.297

B2: AidA (Burkholderia cenocepacia) (protein)
chain: MSRVTDVLVSFDTETILKKYPNPSKNPAAPTLIDWRYVYMVTNQDNVISGQAGGELDLKAQVGDLIRWRETSLSLGFENQVVFYKFIGNVGNDLISTPTPRVAEASIPVPNTSKPEVPTCQKVANYYWSSECLKVGRVTYHFQFQIIDRNCQSQGCFSWDPFISIHN
[17]
  glycan array binding signal (z-score): -0.374
[18]
  glycan array binding signal (z-score): -0.268
[19]
  glycan array binding signal (z-score): 1.35
[20]
  glycan array binding signal (z-score): 0.594
[21]
  glycan array binding signal (z-score): 0.451
[22]
  glycan array binding signal (z-score): -0.44
[23]
  glycan array binding signal (z-score): 1.7
[24]
  glycan array binding signal (z-score): 19.7
Fuc(a1-3)GlcNAc
  glycan array binding signal (z-score): -0.017
[25]
  glycan array binding signal (z-score): 0.556
[26]
  glycan array binding signal (z-score): -0.459
Fuc(a1-4)GlcNAc
  glycan array binding signal (z-score): 3.1
[27]
  glycan array binding signal (z-score): 0.346
[28]
  glycan array binding signal (z-score): -0.277
[29]
  glycan array binding signal (z-score): 0.172
[30]
  glycan array binding signal (z-score): -0.149
[31]
  glycan array binding signal (z-score): -0.108
[32]
  glycan array binding signal (z-score): -0.557
[33]
  glycan array binding signal (z-score): -0.272
[34]
  glycan array binding signal (z-score): 1.44
[35]
  glycan array binding signal (z-score): 0.416
[36]
  glycan array binding signal (z-score): -0.507
Gal3S(b1-3)GlcNAc
  glycan array binding signal (z-score): 2.41
[37]
  glycan array binding signal (z-score): 2.38
GalNAc(a1-3)Gal
  glycan array binding signal (z-score): 0.384
GalNAc(b1-3)GlcNAc
  glycan array binding signal (z-score): -0.115
GalNAc(b1-4)GlcNAc
  glycan array binding signal (z-score): 1.43
GalNAc4S6S(b1-4)GlcNAc
  glycan array binding signal (z-score): -0.374
[38]
  glycan array binding signal (z-score): -0.597
[39]
  glycan array binding signal (z-score): 0.177
